Assay [1] addresses DNA repair nuclease/redox regulator APEX1 (Homo sapiens) (UniProt P27695). Nature of the assay: qHTS Validation Assay for Inhibitors of the Human Apurinic/apyrimidinic Endonuclease 1 (APE1) (AID 1705;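 further: TAMRA fluorescence gain over two minutes as APE1 cuts a quenched THF abasic duplex; series mostly up to about 57 µM; on the % scale 0 is the no-effect control and ±100 the full control effect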). The essentials: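 Human APE1 was preincubated with compound for 15 min at room temperature, then 50 nM (final) THF-abasic double-stranded DNA substrate bearing 5'-TAMRA and 3'-BHQ-2 was added. Incision-driven fluorescence rise (ex 525/em 598 nm) was read kinetically.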
In general terms: Quantitative high-throughput screening tests each substance at several concentrations.

Assay [2] is described as follows: Counterscreen for APE1 Inhibitors: Fluorescent Dye Displacement Validation Assay (AID 1707).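 Further: plate controls were ThO with dsDNA and no compound for no effect and ThO without dsDNA for full effect.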 The essentials: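 ThO 250 nM + dsDNA 50 nM (THF abasic site, 5'-TAMRA), Tris-HCl pH7.5/50mM NaCl/2 mM MgCl2/0.01% Tween-20; compounds pin-transferred; ex 480/em 540 nm endpoint. Neutral = no compound; no-DNA ThO wells = negative control.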
(In general: A counterscreen serves to expose hits that act by an unwanted route or on another target.)

Assay [3] is described as follows: qHTS for differential inhibitors of proliferation of Plasmodium falciparum line Dd2 (AID 1882). Further: nearly all actives have a fitted effect of over 65% in size. Further: potency means the concentration at half of the fitted maximal effect. The settings on record: Potency: Plasmodium falciparum Dd2 proliferation inhibition. A digest of the protocol:
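SYBR Green I DNA fluorescence read-out, ex 485/em 535 nm. Signals were normalized to 0.29 uM artemisinin and DMSO wells, then corrected using vehicle-only plates flanking each stack. Parasite growth ran 72 h in erythrocytes before lysis.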

Assay [4] has as its target ATP-dependent DNA helicase Q1 (Homo sapiens) (UniProt P46063). Nature of the assay: qHTS Validation Assay for Inhibitors of RecQ-Like Dna Helicase 1 (RECQ1) (AID 2353).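 Further: plate controls were DMSO vehicle for no effect and enzyme-free control for full effect.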 A digest of the protocol:
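50 nM RECQ1T1 preincubated 15 min with compound in Tris pH 8.0 buffer with MgCl2, DTT, Tween-20 and 2.5 ug/ml poly(dI-dC); started with 200 nM TAMRA/BHQ-2 forked duplex and 2 mM ATP. Unwinding read as fluorescence (525/598 nm), two reads 2 h apart.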

The nature of assay [5]: Quantitative high throughput screen for delayed death inhibitors of the malarial parasite plastid, 96 hour incubation (AID 488745). Further: nearly all actives have a fitted effect of over 70% in size. Further: potency means the concentration at half of the fitted maximal effect. The essentials: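 P. falciparum carrying an integrated firefly luciferase reporter, grown in erythrocytes (2% hematocrit, 0.1% parasitemia final) in RPMI 1640/0.5% Albumax, was exposed to compound for 96 h (two generations) at 37 C, 5% CO2. Luminescence decrease indicated growth inhibition.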

The target of assay [6] is M-phase phosphoprotein 8 (Homo sapiens) (UniProt Q99549). Nature of the assay: qHTS Validation Assay for Inhibitors for MPP8 Chromodomain Interactions with Methylated Histone Tails (AID 488949). Further: nearly all actives have a fitted effect of over 55% in size. Further: potency means the concentration at half of the fitted maximal effect. A digest of the protocol: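 MPP8 (50 nM) was preincubated with biotinylated H3(1-18)K9me3 peptide (50 nM) in PBS pH 7.4, 0.01% Tween-20 for 30 min at room temperature, then with compounds for 30 min; binding was detected by AlphaScreen.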

Assay [7] addresses Transient receptor potential cation channel subfamily V member 1 (Homo sapiens) (UniProt Q8NER1). Nature of the assay: HTS Assay for Compounds that Act as Enhancers of the Vanilloid Receptor 1 (AID 488979). Further: 0% is about no effect. A digest of the protocol: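 TRPV1-expressing cells loaded with Fluo-8 calcium dye; compounds added and calcium influx read kinetically for 3 min (agonist phase), then capsaicin at EC20 added and read 2 min more for enhancement. Fluorescence ex 480/em 520 nm.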

For assay [8], the target named is Thyrotropin receptor (Homo sapiens) (UniProt P16473). Nature of the assay: qHTS Assay for Antagonists of the Thyroid Stimulating Hormone Receptor (AID 488980). Further: series mostly up to about 58 µM; 0% is about no effect. The essentials:
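HEK293 cells transfected with human TSHR, suspended in HEPES-buffered HBSS with 70 uM RO 20-1724, were treated with compounds plus TSH at EC80 (4 nM final). cAMP was measured by competitive HTRF (cryptate anti-cAMP antibody, cAMP-d2 acceptor).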

The target of assay [9] is Thyrotropin-releasing hormone receptor (Homo sapiens) (UniProt P34981). Nature of the assay: qHTS for Small Molecule Agonists and Allosteric Enhancers of Human TRH Receptor: Validation Screen for Agonists (AID 493127;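 active means calcium activation more than 3 SD above the typical response in the agonist read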;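 further: intracellular calcium rise by fluo-8 fluorescence before TRH EC20 addition; 0% is about no effect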). As to conditions: TRH receptor agonist cell assay; at 2 µM; hits give high values. The essentials:
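TRHR-expressing cells were plated overnight in serum-containing medium, then loaded with fluo-8 calcium dye at room temperature for 30 min–1.5 h. After a 10 s baseline, compound was pin-transferred and calcium fluorescence (ex 480/em 530) read kinetically for agonist response.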

For assay [10], the target named is Voltage-gated inwardly rectifying potassium channel KCNH2 (Homo sapiens) (UniProt Q12809). Nature of the assay: qHTS Assay for Small Molecule Inhibitors of the Human hERG Channel Activity (AID 588834).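 Further: lower thallium flux fluorescence means stronger hERG block; nearly all actives have a fitted effect of over 50% in size.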 Further: potency means the concentration at half of the fitted maximal effect. The essentials: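 U2OS cells transduced with hERG via BacMam (MOI ~100), plated 2000/well, loaded with FluxOR thallium dye, compound ~10 min, then stimulation buffer; fluorescence decrease read kinetically; AC50 from Hill fits.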

In assay [11] the target is Dual specificity protein kinase CLK4 (Homo sapiens) (UniProt Q9HAZ1). Nature of the assay: qHTS Assay for Inhibitors of CDC-like Kinase 4 (ADP-Glo Assay) (AID 1771). Further: nearly all actives have a fitted effect of over 70% in size. Further: potency means the concentration at half of the fitted maximal effect. The essentials:
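Clk4 (25 nM) was incubated 1 hr at room temperature with 100 uM RS repeat peptide and 1 uM ATP in buffer with 2 mM MgCl2, 0.5 mM EGTA, 2.5 mM DTT. ADP formed was quantified by ADP-Glo luminescence.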

Assay [12] has the same target. Nature of the assay: qHTS Assay for Inhibitors of CDC-like Kinase 4 (ADP-FP Assay) (AID 1795). Further: nearly all actives have a fitted effect of over 60% in size. Further: potency means the concentration at half of the fitted maximal effect. The essentials: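 Recombinant human Clk4 (6.25 nM) phosphorylated RS repeat peptide (100 uM) with 1 uM ATP in Tris pH 7.5/MgCl2/EGTA/DTT/Triton buffer for one hour. ADP was quantified by Transcreener competitive fluorescence polarization against an ADP calibration curve.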

Assay [13] can be described thus: qHTS for differential inhibitors of proliferation of Plasmodium falciparum line W2 (AID 1883).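 Further: parasites grown with compound for 72 h before lysis and staining.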 Further: potency means the concentration at half of the fitted maximal effect. As to conditions: Potency: Plasmodium falciparum W2 proliferation inhibition.
Assay [14] in a line: qHTS for differential inhibitors of proliferation of Plasmodium falciparum line HB3 (AID 1886).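 Further: parasites grown with compound for 72 h before SYBR Green readout.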 Further: potency means the concentration at half of the fitted maximal effect. As to conditions: Potency: Plasmodium falciparum HB3 proliferation inhibition.
Assay [15] addresses Galactokinase (Homo sapiens) (UniProt P51570). Nature of the assay: qHTS Validation Assay for Inhibitors of Human Galactokinase (GALK) (AID 493189). Further: 0% is about no effect. The essentials: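 GALK (5 nM) with 35 uM ATP and 100 uM galactose in HEPES pH8.0, MgCl2, NaCl, DTT, BSA; 1 h at room temperature. Residual ATP read by Kinase-Glo Plus luminescence after 10 min.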
Assay [16] concerns the target Cytochrome P450 2C19 (Homo sapiens) (UniProt P33261). Nature of the assay: qHTS Assay for Inhibitors and Substrates of Cytochrome P450 2C19 (AID 899). Further: on the % scale 0 is the no-effect control and ±100 the full control effect; nearly all actives have a fitted effect of over 60% in size. The essentials:
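In 50mM KPO4, the reaction held 5nM enzyme and KM-level (10uM) Luciferin-H EGE; it ran 60 min at 37C after NADPH regeneration and a 10 min compound preincubation. Luminescence values were scaled to 57uM ketoconazole as complete inhibition.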

A short description of assay [17]: qHTS for differential inhibitors of proliferation of Plasmodium falciparum line 3D7 (AID 1876). Further: potency means the concentration at half of the fitted maximal effect.
Assay [18] deals with DNA dC->dU-editing enzyme APOBEC-3G (Homo sapiens) (UniProt Q9HC16). Nature of the assay: qHTS for inhibitors of Vif-A3G interactions: Validation (AID 588379). Further: 0% is about no effect. The essentials:
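HeLa cells stably expressing Vif and A3G-eYFP, 700 cells/well, incubated overnight at 37 deg C, then exposed to compound overnight at 37 deg C. Inhibition of Vif-mediated degradation read as increased yellow fluorescence (Ex 488/Em 500-530) by laser-scanning cytometry.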

SMILES strings stand for the structures. Values without a mark were called inactive. Results filed as inconclusive are left out. The source made the active and inactive calls. Unless noted, the call rests on the fitted dose curve; in most records, active means well fitted curve in the direction sought with a large enough effect; inconclusive means small, poorly fitted or top-dose-only effect, or another doubt; inactive means no such curve, though single readings can be large; an effect the other way counts as inactive or inconclusive.

Voltage-gated inwardly rectifying potassium channel KCNH2 (Homo sapiens), sequence (Q12809 whole entry, looked up): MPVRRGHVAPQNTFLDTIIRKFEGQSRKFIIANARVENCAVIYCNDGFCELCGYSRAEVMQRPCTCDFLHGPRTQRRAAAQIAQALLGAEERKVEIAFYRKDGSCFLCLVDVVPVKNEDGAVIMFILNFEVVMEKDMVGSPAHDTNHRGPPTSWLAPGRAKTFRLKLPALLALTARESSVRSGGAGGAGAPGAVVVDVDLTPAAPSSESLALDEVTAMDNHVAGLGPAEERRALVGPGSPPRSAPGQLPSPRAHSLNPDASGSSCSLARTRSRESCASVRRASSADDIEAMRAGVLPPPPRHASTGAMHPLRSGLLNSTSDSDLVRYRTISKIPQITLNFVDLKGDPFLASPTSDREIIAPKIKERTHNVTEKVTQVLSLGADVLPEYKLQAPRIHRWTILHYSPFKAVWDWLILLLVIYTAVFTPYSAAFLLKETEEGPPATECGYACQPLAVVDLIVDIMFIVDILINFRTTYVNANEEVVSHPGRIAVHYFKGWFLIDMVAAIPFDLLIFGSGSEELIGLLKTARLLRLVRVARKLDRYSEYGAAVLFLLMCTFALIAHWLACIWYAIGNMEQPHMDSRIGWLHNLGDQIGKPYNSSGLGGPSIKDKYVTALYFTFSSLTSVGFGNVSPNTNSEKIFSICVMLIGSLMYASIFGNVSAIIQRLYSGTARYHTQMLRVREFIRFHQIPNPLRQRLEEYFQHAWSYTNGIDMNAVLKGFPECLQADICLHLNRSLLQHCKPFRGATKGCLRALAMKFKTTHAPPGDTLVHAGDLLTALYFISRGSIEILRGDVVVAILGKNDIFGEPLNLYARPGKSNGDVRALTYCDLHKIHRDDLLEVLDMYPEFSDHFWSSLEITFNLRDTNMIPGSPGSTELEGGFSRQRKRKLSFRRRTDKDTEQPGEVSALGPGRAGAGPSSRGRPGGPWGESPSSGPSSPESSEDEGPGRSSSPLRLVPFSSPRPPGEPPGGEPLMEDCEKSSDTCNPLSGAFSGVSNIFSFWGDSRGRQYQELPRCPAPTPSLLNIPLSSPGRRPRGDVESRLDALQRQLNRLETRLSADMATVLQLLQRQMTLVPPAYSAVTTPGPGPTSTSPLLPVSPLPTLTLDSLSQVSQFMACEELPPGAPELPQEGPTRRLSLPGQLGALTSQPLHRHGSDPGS
Thyrotropin receptor (Homo sapiens), sequence (P16473 whole entry, looked up): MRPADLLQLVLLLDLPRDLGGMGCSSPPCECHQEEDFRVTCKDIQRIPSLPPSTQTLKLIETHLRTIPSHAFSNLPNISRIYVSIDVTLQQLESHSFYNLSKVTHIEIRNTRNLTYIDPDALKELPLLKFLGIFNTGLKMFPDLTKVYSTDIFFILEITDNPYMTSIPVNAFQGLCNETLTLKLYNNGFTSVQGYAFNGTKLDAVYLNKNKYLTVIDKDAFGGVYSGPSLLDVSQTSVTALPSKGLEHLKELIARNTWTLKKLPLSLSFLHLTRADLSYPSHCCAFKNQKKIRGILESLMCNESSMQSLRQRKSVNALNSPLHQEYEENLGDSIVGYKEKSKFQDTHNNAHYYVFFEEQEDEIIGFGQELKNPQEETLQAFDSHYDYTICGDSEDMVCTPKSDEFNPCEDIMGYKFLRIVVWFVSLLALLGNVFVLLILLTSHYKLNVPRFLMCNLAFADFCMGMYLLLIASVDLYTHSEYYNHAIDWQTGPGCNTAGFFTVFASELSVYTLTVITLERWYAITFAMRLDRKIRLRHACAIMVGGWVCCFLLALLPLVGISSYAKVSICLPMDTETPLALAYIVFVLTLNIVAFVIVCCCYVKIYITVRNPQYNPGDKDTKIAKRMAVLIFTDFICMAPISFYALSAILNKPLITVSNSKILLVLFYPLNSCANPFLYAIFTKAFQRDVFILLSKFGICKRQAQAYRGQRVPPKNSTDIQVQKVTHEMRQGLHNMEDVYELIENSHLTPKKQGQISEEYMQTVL
ATP-dependent DNA helicase Q1 (Homo sapiens), sequence (P46063 whole entry, looked up): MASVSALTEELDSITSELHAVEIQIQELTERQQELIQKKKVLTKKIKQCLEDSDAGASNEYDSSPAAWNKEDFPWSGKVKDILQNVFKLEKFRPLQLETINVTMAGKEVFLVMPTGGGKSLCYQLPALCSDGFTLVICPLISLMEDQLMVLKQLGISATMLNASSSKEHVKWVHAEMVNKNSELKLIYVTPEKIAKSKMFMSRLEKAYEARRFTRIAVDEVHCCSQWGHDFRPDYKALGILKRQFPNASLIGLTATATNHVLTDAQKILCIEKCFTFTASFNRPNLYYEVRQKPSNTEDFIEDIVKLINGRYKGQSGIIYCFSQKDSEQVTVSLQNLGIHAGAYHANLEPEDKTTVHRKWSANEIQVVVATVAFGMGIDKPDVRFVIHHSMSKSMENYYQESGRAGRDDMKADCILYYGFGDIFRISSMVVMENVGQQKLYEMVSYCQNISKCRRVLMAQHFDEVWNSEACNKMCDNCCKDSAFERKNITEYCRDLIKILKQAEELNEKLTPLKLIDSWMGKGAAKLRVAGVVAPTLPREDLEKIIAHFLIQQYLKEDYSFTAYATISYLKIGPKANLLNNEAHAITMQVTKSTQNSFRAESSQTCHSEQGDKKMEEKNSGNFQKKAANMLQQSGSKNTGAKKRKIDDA
Thyrotropin-releasing hormone receptor (Homo sapiens), sequence (P34981 whole entry, looked up): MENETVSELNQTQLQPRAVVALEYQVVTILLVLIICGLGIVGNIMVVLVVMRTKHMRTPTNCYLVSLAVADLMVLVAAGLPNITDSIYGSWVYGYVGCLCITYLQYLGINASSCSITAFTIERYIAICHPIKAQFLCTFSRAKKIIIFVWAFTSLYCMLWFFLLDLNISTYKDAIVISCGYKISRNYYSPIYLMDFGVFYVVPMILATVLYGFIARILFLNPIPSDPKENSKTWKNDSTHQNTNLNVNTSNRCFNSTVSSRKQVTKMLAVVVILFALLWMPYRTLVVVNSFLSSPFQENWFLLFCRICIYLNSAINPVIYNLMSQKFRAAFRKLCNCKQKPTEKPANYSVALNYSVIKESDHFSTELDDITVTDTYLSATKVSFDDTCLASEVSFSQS
Galactokinase (Homo sapiens), sequence (P51570 whole entry, looked up): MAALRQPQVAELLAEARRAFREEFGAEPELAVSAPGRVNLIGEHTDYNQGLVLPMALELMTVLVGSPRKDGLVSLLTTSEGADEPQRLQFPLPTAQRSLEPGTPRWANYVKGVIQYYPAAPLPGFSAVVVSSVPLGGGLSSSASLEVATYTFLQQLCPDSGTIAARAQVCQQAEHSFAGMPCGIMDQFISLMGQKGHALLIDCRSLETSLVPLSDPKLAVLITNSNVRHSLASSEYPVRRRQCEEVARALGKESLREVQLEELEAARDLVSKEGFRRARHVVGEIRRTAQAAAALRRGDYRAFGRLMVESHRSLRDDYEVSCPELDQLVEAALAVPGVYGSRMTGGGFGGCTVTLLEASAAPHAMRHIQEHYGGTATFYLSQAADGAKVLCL
DNA repair nuclease/redox regulator APEX1 (Homo sapiens), sequence (P27695 whole entry, looked up): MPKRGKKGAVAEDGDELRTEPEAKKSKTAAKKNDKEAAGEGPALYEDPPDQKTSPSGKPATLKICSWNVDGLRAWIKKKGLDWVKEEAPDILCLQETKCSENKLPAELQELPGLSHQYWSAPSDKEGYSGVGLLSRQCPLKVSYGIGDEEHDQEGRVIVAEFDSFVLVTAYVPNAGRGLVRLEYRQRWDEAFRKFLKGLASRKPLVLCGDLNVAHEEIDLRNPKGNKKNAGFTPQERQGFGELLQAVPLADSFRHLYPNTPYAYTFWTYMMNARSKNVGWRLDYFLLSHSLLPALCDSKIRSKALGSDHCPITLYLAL
M-phase phosphoprotein 8 (Homo sapiens), sequence (Q99549 whole entry, looked up): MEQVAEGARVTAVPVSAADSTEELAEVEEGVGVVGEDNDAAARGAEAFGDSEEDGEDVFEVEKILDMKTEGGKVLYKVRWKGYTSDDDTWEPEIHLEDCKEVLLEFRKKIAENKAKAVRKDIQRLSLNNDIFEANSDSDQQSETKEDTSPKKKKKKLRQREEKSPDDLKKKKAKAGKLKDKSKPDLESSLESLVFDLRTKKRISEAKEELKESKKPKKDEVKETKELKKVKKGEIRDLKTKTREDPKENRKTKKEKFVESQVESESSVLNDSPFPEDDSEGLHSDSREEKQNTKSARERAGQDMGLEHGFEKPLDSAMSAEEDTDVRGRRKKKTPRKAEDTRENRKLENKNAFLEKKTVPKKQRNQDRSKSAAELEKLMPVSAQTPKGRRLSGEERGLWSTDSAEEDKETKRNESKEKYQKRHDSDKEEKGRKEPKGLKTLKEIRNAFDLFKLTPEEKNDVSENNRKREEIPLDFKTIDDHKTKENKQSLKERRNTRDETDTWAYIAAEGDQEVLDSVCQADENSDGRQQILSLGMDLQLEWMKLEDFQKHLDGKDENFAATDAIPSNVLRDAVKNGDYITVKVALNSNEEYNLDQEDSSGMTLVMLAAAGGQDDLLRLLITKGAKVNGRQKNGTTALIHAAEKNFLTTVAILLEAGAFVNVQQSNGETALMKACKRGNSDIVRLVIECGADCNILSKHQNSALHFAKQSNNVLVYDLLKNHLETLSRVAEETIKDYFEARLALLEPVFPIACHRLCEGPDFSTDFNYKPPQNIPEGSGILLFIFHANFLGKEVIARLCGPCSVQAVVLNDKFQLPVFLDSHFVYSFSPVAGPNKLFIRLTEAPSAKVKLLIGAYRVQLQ
Dual specificity protein kinase CLK4 (Homo sapiens), sequence (Q9HAZ1 whole entry, looked up): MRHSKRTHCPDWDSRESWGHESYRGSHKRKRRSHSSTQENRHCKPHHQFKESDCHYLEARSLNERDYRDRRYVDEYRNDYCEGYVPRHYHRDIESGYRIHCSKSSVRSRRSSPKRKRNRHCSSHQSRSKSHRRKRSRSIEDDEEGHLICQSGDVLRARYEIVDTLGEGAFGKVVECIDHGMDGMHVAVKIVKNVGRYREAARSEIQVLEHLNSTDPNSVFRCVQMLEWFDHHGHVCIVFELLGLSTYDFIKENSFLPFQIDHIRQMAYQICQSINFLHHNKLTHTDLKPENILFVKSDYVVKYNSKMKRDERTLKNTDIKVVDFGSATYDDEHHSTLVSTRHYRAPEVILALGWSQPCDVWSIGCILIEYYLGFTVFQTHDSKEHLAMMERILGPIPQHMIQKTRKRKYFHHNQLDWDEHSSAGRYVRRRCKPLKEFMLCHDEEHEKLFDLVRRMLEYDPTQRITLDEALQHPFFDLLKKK

On to `Nc1ncnc2c1ncn2[C@@H]1O[C@H](COP(=O)(O)OP(=O)(O)OP(=O)(O)OP(=O)(O)OC[C@@H]2O[C@H](n3cnc4c(N)ncnc43)[C@@H](O)[C@@H]2O)[C@H](O)[C@H]1O`, for which the result in assay [1], in [2], in assay [4], in assay [7] and in [8] was inactive. Also, the Potency entry in assay [3], in assay [5], in [6] and in [10] was “inactive” throughout. The activation in assay [9] is 13.9%.
For the molecule `COc1ccc(-c2nc3cnc(N4CCN(C)CC4)nc3n(C3CC3)c2=O)cc1`, the Potency result in assay [11] and in assay [12] was “inactive” in each case.
Take `Nc1ncnc2c1nc(Br)n2C1O[C@H]2COP(=O)(O)O[C@@H]2C1O` (stereo partly drawn): the result in [1], in assay [2], in assay [4], in [7], in [8] and in assay [15] was inactive. Also, the Potency in assay [13] is 5620 nM (active); in assay [14], 6310 nM (active). The activation in [9] is 0.688%. The Potency result in [10] is “inactive”.
`Cc1noc(C)c1-c1cncnc1N1CCN(C)CC1`: the Potency result in assay [16], in [11] and in assay [12] was “inactive” each time.
Take `CN1CCN(c2ncc3nc(-c4cn(C)c5ccccc45)c(=O)n(C)c3n2)CC1`: the Potency entry in [11] and in [12] was “inactive” each time.
Turning to `C[C@@H](Oc1ccc(Oc2cnc3ccc(Cl)cc3n2)cc1)C(=O)O`, the molecule was classed as inactive in assay [2], in assay [4], in assay [7], in assay [8] and in assay [15]. The Potency result in [17], in assay [3], in assay [13], in assay [14], in assay [5] and in [6] was “inactive” each time. Moreover, the Potency entry in [10] was “inactive”. Besides, in [9], the activation is -0.0625%.
As to `CCCC1O[C@@H]2C[C@H]3[C@@H]4CCC5=CC(=O)C=C[C@]5(C)C4[C@@H](O)C[C@]3(C)[C@]2(C(=O)CO)O1` (stereo partly drawn), the result in [1], in assay [2], in assay [4], in [7] and in [15] was inactive. Besides, the Potency was 2510 nM (active) in [17]; 5010 nM (active) in [3]; 2510 nM (active) in assay [13]; 5010 nM (active) in assay [14]; 2940 nM (active) in assay [5]. The Potency entry in [6] and in assay [10] was “inactive” in each case. Moreover, the activation in [9] was 2.06%.
For `COCCNc1ncnc2ccc(-c3ccc(N(C)C)cc3)cc12`, in [11], the Potency is 10000 nM (active). The Potency result in assay [12] is “inactive”.
`NC(=NCc1ccc(Cl)c(Cl)c1)NC(=O)c1nc(Cl)c(N)nc1N`: the call in [1], in assay [2], in assay [4], in [8] and in assay [15] was inactive. Besides, the Potency in assay [17] is 282 nM (active); in assay [3], 1580 nM (active); in [13] it was 1000 nM (active); in [14] it was 501 nM (active); in [5] it was 586 nM (active); in assay [6] it was 50100 nM (active). Moreover, the Potency in assay [10] is 2000 nM (active). Also, in assay [9], the activation was 4.94%.
As to `CN1CCN(c2ncc3nc(CCc4ccccc4)c(=O)n(C)c3n2)CC1`, the Potency entry in assay [11] and in [12] was “inactive” in each case.
On to `O=C1C=CC2=C3c4cc(O)c(O)cc4CC3(O)COC2=C1O` (stereo not drawn), for which the molecule was called inactive in assay [18].
For the molecule `COCCn1c(=O)c(CCc2ccccc2)nc2cnc(Oc3ccc(OC)cc3)nc21`, the Potency entry in assay [11] and in assay [12] was “inactive” throughout.
Regarding `CNC(=O)[C@H]1O[C@@H](n2cnc3c(N)ncnc32)[C@H](O)[C@H]1O`, the outcome in assay [1], in assay [2], in [4], in assay [7], in assay [8] and in assay [15] was inactive. Further, the Potency entry in [17], in [3], in [13], in [14], in assay [5] and in [6] was “inactive” each time. Further, the Potency result in assay [10] is “inactive”. Moreover, in [9], the activation was -0.0625%.
On to `O=c1c(-c2ccc(F)cc2)nc2cnc(N3CCNCC3)nc2n1Cc1cccs1`, for which the Potency result in assay [11] and in assay [12] was “inactive” each time.
Regarding `CN1CCN(c2ncc3ncc(=O)n(Cc4ccc(F)cc4)c3n2)CC1`, the Potency result in assay [11] and in assay [12] was “inactive” throughout.
On to `COc1ccc(-n2c(=O)c(-c3ccc(F)cc3)nc3cnc(N4CCNCC4)nc32)cc1`, for which the Potency result in assay [11] and in [12] was “inactive” each time.
Turning to `Cn1c(=O)c(-c2ccc(F)cc2)nc2cnc(OCc3ccccc3)nc21`, the Potency entry in assay [11] and in assay [12] was “inactive” in each case.
For the molecule `Cc1nc2cnc(N3CCN(C)CC3)nc2n(C[C@H]2CCCO2)c1=O`, the Potency result in assay [11] and in assay [12] was “inactive” throughout.
In the case of `COCCn1c(=O)c(-c2cccs2)nc2cnc(N3CCN(C)CC3)nc21`, the Potency result in assay [11] and in [12] was “inactive” throughout.
On to `CN1CCN(c2ncnc3ccc(-c4ccoc4)cc23)CC1`, for which the Potency was 794 nM (active) in assay [11] and 447 nM (active) in [12].
As for `CN(C)C(=O)c1ccc(-c2ccc3ncnc(NCc4cccs4)c3c2)cc1`, the Potency in [11] was 7080 nM (active); in assay [12], 14100 nM (active).
Take `COc1cccc(Nc2ncc3ncc(=O)n(C)c3n2)c1`: the Potency entry in assay [16] is “inactive”. The Potency in assay [11] was 1000 nM (active); in [12] it was 708 nM (active).
Turning to `CN1CCN(c2ncc3nc(-c4ccccc4)c(=O)n(C4CC4)c3n2)CC1`, the Potency result in [11] and in assay [12] was “inactive” throughout.
